We go through 36 compounds from PubChem BioAssay (Tox21).

Inconclusive results are not listed. Entries that show only a call come without a potency. Active and inactive are the calls of the source. Calls come from the whole dose curve; as a rule, active = well fitted cell-killing curve with a large enough effect in the repeat runs; inconclusive = weak or mixed curves; inactive = flat fitted curve, though single readings scatter.
Potency is the fitted concentration of half-maximal effect.

The nature of this assay: qHTS RealTime-Glo MT Cell Viability Assay in HepG2 cells - 24 hour (AID 1224867). Note: nearly all actives have a fitted effect of over 50% in size. The following applies: RealTime-Glo luminescence; series mostly up to 76.8 µM. Put shortly: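 HepG2 cells were seeded at 600 cells/well together with NanoLuc luciferase and a cell-permeant prosubstrate, preincubated 5 h at 37 C/5% CO2, then pin-dosed with compounds in DMSO. Nonlytic luminescence from viable cells was read at each time point.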
On the technique in general: In qHTS, concentration-response curves come from the screen itself.
As for `Oc1cccc(Nc2ccccc2)c1`, the Potency result is “inactive”.

As for `Cc1cc2c(OCC(CNC(C)(C)C)OC(=O)c3ccccc3)cccc2[nH]1` (stereo unspecified), the Potency result is “inactive”.

As for `CCC1(CO)COCOC1`, the Potency result was “inactive”.

In the case of `CC(C)(C)C(=O)C(=O)O`, the Potency result was “inactive”.

As to `CCCCOc1ccc(OCCCN2CCOCC2)cc1`, the Potency result was “inactive”.

Turning to `C(=C\c1ccccc1)/c1ccccc1`, the Potency result was “inactive”.

On to `Clc1cc(Cl)nc(Cl)n1`, for which the Potency result is “inactive”.

Regarding `O=C1NCCN1CCO`, the Potency result was “inactive”.

In the case of `CCCCCCCCOc1ccc(C(=O)O)cc1`, the Potency result was “inactive”.

As to `Oc1c(I)cc(I)c2cccnc12`, the Potency entry is “inactive”.

Turning to `CCOC(=O)c1ccc(I)cc1`, the Potency entry is “inactive”.

Turning to `Cc1cc(O)ccc1O`, the Potency entry is “inactive”.

On to `O=C1c2ccccc2C(=O)c2c(O)c(O)cc(O)c21`, for which the Potency result was “inactive”.

With `CCOC(=O)/C=C/C(=O)OCC`, the Potency result was “inactive”.

With `CCCCCCCC/C=C\CCCCCCCCO`, the Potency result is “inactive”.

Consider `O=C1Cc2cc(Cl)ccc2N1`, for which the Potency entry is “inactive”.

Regarding `CC(C)COCC(CN(Cc1ccccc1)c1ccccc1)N1CCCC1` (stereo unspecified), the Potency is 23.9 µM (active).

For the compound `C=CC(=O)[O-].C=CC(=O)[O-].[Zn+2]`, the Potency entry was “inactive”.

With `C=C1CCC2CC1C2(C)C` (stereo unspecified), the Potency entry is “inactive”.

Take `O=C(O)c1cccc(-c2noc(-c3ccccc3F)n2)c1`: the Potency result was “inactive”.

On to `CC(=O)OCCN(CCOC(C)=O)c1ccc(N=Nc2ccc([N+](=O)[O-])cc2C#N)cc1`, for which the Potency result was “inactive”.

`O=c1[nH]c2ccc(Cl)cc2o1`: the Potency entry is “inactive”.

For `CCc1ccccc1`, the Potency result was “inactive”.

On to `CCC(C)COC(C)=O` (stereo unspecified), for which the Potency entry is “inactive”.

As for `C=C(C)[C@@H]1CCC2=CCC[C@@H](C)[C@]2(C)C1`, the Potency entry was “inactive”.

Turning to `O=C(Cn1ccnc1[N+](=O)[O-])NCCO`, the Potency result is “inactive”.

For `C[C@@H]1CN(CCCn2c3ccccc3c3ccccc32)C[C@H](C)N1`, the Potency is 23.9 µM (active).

As for `C[C@]1(Cn2ccnn2)[C@H](C(=O)O)N2C(=O)C[C@H]2S1(=O)=O`, the Potency result was “inactive”.

Consider `O=C(/C=C/c1ccccc1)OCCc1ccccc1`, for which the Potency result is “inactive”.

`CCCCN1CCCC1C(=O)Nc1c(C)cc(C)cc1C` (stereo unspecified): the Potency result was “inactive”.

On to `Cc1ccc(C(C)(C)O)cc1`, for which the Potency entry was “inactive”.

Take `CCCCN(CCCC)C(C(N)=O)c1ccc(OC)cc1` (stereo unspecified): the Potency result was “inactive”.

As for `CCCCN(CCN(CCCC)C(=O)N1CCOCC1)C(=O)N1CCOCC1`, the Potency result was “inactive”.

Consider `CC1CC(OC(=O)C(O)c2ccccc2)CC(C)(C)N1C` (stereo unspecified), for which the Potency entry is “inactive”.

`OCCN1CCN(CCCN2c3ccccc3Sc3ccc(Cl)cc32)CC1`: the Potency was 23.9 µM (active).

Regarding `CCCCCC[C@@H](O)C/C=C\CCCCCCCC(=O)OCC(O)CO` (stereo partly specified), the Potency result is “inactive”.
